Sfp inh: qHTS Assay for Inhibitors of Bacillus subtilis Sfp phosphopantetheinyl transferase (PPTase); 4'-phosphopantetheinyl transferase ffp (Bacillus subtilis), Q9F4F7; Biochemical Sfp PPTase activity, qHTS; Potency, µM, most hits filed as inhibitors; hit rate 3.5% among 310,000; AID 1490, 2009;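 further: the enzyme is Sfp with the accession as filed and its product quenches rhodamine fluorescence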
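With Hepes-Na pH 7.6 buffer containing 10 mM MgCl2, Sfp (15 nM) modified BHQ-2-YbbR (12.5 uM) using rhodamine-CoA (5 uM). Two reads 30 minutes apart at 525/598 nm yielded each well's rate.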
PLK1 PBD inh: qHTS for Inhibitors of PLK1-PDB (polo-like kinase 1 - polo-box domain): Primary Screen | Serine/threonine-protein kinase PLK1 (Homo sapiens), P53350 | Potency, µM, actives largely listed as inhibitors | hit rate 2.8% among 360,000 | AID 720504, 2013 | Plk1 PBD binding of FITC phosphopeptide, fluorescence polarization; further: series mostly up to about 57 µM; nearly all actives have a fitted effect of over 65% in size
VDR inh: Inhibitors of the vitamin D receptor (VDR): qHTS | Vitamin D3 receptor (Homo sapiens), P11473 | hit rate 0.93% among 400,000 | VDR-SRC2-3 peptide fluorescence polarization, 2 h | AID 504847, 2011 | Potency, µM, actives largely listed as inhibitors
Target sequence (P11473 whole entry, looked up): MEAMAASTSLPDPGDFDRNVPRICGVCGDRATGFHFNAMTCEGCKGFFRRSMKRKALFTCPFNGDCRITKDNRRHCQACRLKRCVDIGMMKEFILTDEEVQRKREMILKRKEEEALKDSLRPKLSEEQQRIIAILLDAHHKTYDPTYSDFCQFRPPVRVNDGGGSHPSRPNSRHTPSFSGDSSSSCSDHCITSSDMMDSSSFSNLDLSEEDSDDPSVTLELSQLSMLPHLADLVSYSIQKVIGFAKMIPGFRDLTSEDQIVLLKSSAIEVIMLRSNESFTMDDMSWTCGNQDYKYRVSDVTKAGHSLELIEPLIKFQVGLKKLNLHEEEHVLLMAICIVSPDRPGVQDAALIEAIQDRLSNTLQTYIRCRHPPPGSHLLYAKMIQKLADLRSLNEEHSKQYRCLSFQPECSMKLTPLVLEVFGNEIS
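Measured by FP: displacement of SRC2-3 coactivator peptide from VDR by library compounds, following a two-hour ambient incubation.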
Tau FP inhib: qHTS for Inhibitors of Tau Fibril Formation, Fluorescence Polarization; Microtubule-associated protein tau (Homo sapiens), P10636; K18 P301L tau heparin fibrillization, Alexa594 FP, 6 h; Potency, µM (top dose mostly 57.7 µM), hits mostly inhibitors; hit rate 0.39% among 280,000; further: nearly all actives have a fitted effect of over 55% in size
Target sequence (P10636 561-689 P618L limits assumed): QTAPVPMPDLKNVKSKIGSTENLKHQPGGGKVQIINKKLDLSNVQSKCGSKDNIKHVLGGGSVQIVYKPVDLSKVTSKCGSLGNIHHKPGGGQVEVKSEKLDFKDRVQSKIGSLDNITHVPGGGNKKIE
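Human tau K18 […] P301L fragment, 15 uM unlabeled plus 0.24 uM Alexa 594-labeled tau (final), with compound and 20 uM heparin in 100 mM sodium acetate pH 7; 6 hr at 37 C, then Alexa 594 FP read.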
Tau ThT inhib: qHTS for Inhibitors of Tau Fibril Formation, Thioflavin T Binding; Microtubule-associated protein tau (Homo sapiens), P10636; recombinant tau K18 P301L, heparin-induced fibrillization, ThT fluorescence; Potency, µM (top dose mostly 57.4 µM), most hits filed as inhibitors; hit rate 2.1% among 270,000; further: nearly all actives have a fitted effect of over 55% in size
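Aggregation was driven by heparin (20 uM final) acting on recombinant tau […] bearing P301L in 100 mM sodium acetate pH 7; fibrils were detected with Thioflavin T.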
Tau fluor cs: Counterscreen qHTS for Inhibitors of Tau Fibril Formation, Fluorescence Polarization | tau K18 P301L (four-repeat tau fragment) Alexa594 fluorescence, heparin fibrillization | hit rate 0.93% among 280,000 | Potency, µM (doses to about 57.7 µM); further: nearly all actives have a fitted effect of over 55% in size
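Human K18 P301L tau (15 uM unlabeled plus 0.24 uM Alexa 594-labeled, final) in 100 mM sodium acetate pH 7 was mixed with compound and 20 uM heparin and incubated 6 hr at 37 C.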
Numbers stand for hits; - = inactive; ? = inconclusive; . = not tested or not shown; ! = a repeat was not active; [ ] = dose if it differs, or a comment. Sampled rows, rich in hits. Any-hit rate of the full collection: about 6%. The call rests on the fitted dose curve; in most records, active means well fitted curve in the direction sought with a large enough effect; inconclusive means small, poorly fitted or top-dose-only effect, or another doubt; inactive means no such curve, though single readings can be large; an effect the other way counts as inactive or inconclusive.

SMILES	Sfp inh	PLK1 PBD inh	VDR inh	Tau FP inhib	Tau ThT inhib	Tau fluor cs
CCN(Cc1ccccc1)Cc1c(O)ccc2c(=O)c(-c3ccccc3Cl)c(C(F)(F)F)oc12	.	.	-	-	-	-
COc1ccccc1NC(=O)C(C)N(C)CC(=O)Nc1cccc2ccccc12 (stereo not drawn)	.	-	-	.	.	.
CC(C)C[C@@H](CN)NC(=O)c1nc[nH]c1C(=O)N[C@@H](C)C(=O)CNC[C@H](CC(C)C)NC(=O)c1nc[nH]c1C(=O)N[C@@H](Cc1ccccc1)C(=O)O	.	?	-	.	.	.
O=C(O)c1ccccc1Nc1cccc(OCc2ccc3ccccc3n2)c1	?	-	-	-	14µM	8.9µM[quencher]
O=c1[nH]cnc(O)c1C1C=CC=CC=C1	.	-	40µM	.	.	.
Cc1cc(/C=C2\C(=N)N3N=C(c4ccco4)SC3=NC2=O)c(C)n1Cc1ccccc1	?	27µM	-	-	13µM	?
CC(C)CN1C(=O)CSCC1(C)C(=O)NC(C)C (stereo not drawn)	.	-	.	.	.	.
CCOC(=O)c1sc(NC(=O)c2ccc(Cl)s2)cc1C	-	-	-	-	-	-
Cc1oc2cc([N+](=O)[O-])c(O)c([N+](=O)[O-])c2c1C(=O)c1ccc(Cl)cc1	?	?	-	-	18µM	-
CCCCn1c(-c2csc(C(C)C)c2)n[nH]c1=S	-	?	-	-	-	-
CC(C)C(=O)Nc1ccc2nc(SCC(=O)N3CCc4ccccc43)sc2c1	.	.	-	-	-	-
COc1ccc(-n2c3c(cc(-c4nc(-c5ccc(Cl)cc5)cs4)c2=O)C(=O)CC(C)(C)C3)cc1	.	.	-	?	-	-
Cc1ccc(-n2ncc3c2CC(C)(C)CC3NC(=O)CCCN2CCCCC2=O)cc1 (stereo not drawn)	-	27µM	-	.	.	.
Cc1nc(NC2CCCCC2)c2nc(-c3ccccc3)n(CCN(C)C)c2n1	-	.	.	-	-	-
Nc1nc(SCC(=O)NC2CCCC2)[nH]c(=O)c1-c1ccccc1	-	.	.	-	-	-
O=c1c2ccccc2sn1-c1cc(S(=O)(=O)N2CCOCC2)ccc1N1CCOCC1	0.708µM	0.844µM	17.8µM!	?	?	-
COCCOC(=O)/C(=C\c1cc(C(C)(C)C)c(O)c(C(C)(C)C)c1)C(C)=O	-	-	35µM	-	-	-
N#CC12CCCCC1CC1CCCCC1(C#N)N2N (stereo not drawn)	79µM	-	?	-	-	?
NC(=O)c1c(N)sc2c1CCCC2	25µM	24µM	-	?	22µM	-
O=C1c2ccccc2C(=O)N1CCc1ccccc1	.	27µM	-	.	.	.
Cc1[nH]n(C(N)=S)c(=O)c1N=Nc1cccc(C(F)(F)F)c1	-	?	-	.	.	.
CC(=O)Nc1cccc(-c2csc(Nc3ccccn3)n2)c1	89.1µM	-	-	-	?	?
CNc1nc(-c2c[nH]c3ccccc23)cs1	56.2µM	?	?	?	25.1µM	28.2µM[quencher]
CN1/C(=C/C(=O)c2nc(S(C)(=O)=O)ncc2Cl)C(C)(C)c2ccccc21	-	?	50µM	-	5µM	-
COc1cc(CN(C)C(=O)C(=O)c2c[nH]c3ccccc23)ccc1O	.	-	-	.	.	.
SMILES	Sfp inh	PLK1 PBD inh	VDR inh	Tau FP inhib	Tau ThT inhib	Tau fluor cs
COc1cc(/C=C2\SC(=O)N(c3cccc(Cl)c3)C2=O)cc([N+](=O)[O-])c1O	-	?	-	-	8.9µM	?
C[n+]1c(-c2ccccc2)cc2c(=Cc3ccc([N+](=O)[O-])cc3)c3ccccc3n21	.	2.12µM	?	.	.	.
CC(=O)Oc1ccc(/C=C2\N=C(C3CCCCC3)OC2=O)cc1	-	-	79µM	-	?	-
CC(OC(=O)c1ccc(F)c(S(=O)(=O)N2CCOCC2)c1)C(=O)NC1CCCC1 (stereo not drawn)	.	-	-	.	.	.
Cn1c(=O)c2cc(NC(=O)NCc3ccc(F)cc3)ccc2n1C	.	-	.	.	.	.
Cc1ccc2ccccc2[n+]1CCCS(=O)(=O)[O-]	-	-	-	-	-	-
Cc1oc(C)c2c(=O)cc(-c3ccc4c(c3)OCO4)cc(OC(=O)c3ccccc3Br)c12	.	.	-	-	?	-
CCCCCCCCCCCCCCCCC(C(=O)O)C(O)(CC(=O)O)C(=O)O (stereo not drawn)	-	.	10µM	.	.	.
Clc1cccc(-c2nc3ccccn3c2Nc2ccc3c(c2)OCCO3)c1	.	.	-	?	?	7.9µM[quencher]
Cc1cc(N=NC(=O)c2ccccc2O)c2ccccc2c1O	-	27µM	-	?	14µM	?
Cc1ccccc1NC(=O)CN(c1ccc(Cl)cc1Cl)S(=O)(=O)c1ccccc1	.	.	-	-	-	-
CCn1c(=O)c2cc(C(=O)NCc3ccc(F)cc3Cl)sc2c2ccccc21	.	.	-	-	-	-
CCOC(=O)c1sc(NC(=O)c2cc(-c3ccc(F)cc3)on2)c(C(=O)OCC)c1C	.	.	-	-	-	-
COc1ccc2c(c1)O[C@@H](c1cccc(C(F)(F)F)c1)[C@H](OC(=O)NS(=O)(=O)c1ccc(F)cc1)C2=O	-	.	-	-	-	-
O=C(CSc1nc2ncccc2o1)Nc1ccc(Cl)cc1F	.	.	-	-	-	-
O=C(Nc1cc(S(=O)(=O)N2CCOCC2)ccc1N1CCCC1)c1ccccc1F	.	-	.	.	.	.
CCCC(=O)N1CCN(c2ccc(NC(=S)NC(=O)c3cccc(C)c3)cc2)CC1	-	-	-	-	8.9µM	?
O=C(CCS(=O)(=O)c1cc2c(cc1Cl)NC(=O)CO2)NCc1ccc(Cl)cc1	.	.	-	-	-	?
CCOC(=O)C1CCN(C(=O)CC(NS(=O)(=O)c2ccc(OC)cc2)C(C)C)CC1 (stereo not drawn)	-	3.77µM	?	-	-	-
O=C(Cc1ccccc1[N+](=O)[O-])NCc1ccncc1	-	-	-	-	-	-
Cc1ccc(NC2c3ncccc3C(=O)N2c2ccccc2C)cc1C (stereo not drawn)	45µM	6.7µM	-	-	?	-
[O-]/[N+](=C\c1ccncc1)c1ccccc1	-	-	79µM	?	?	-
Cc1ccc(-c2cn3cccnc3n2)cc1NC(=O)Cc1ccccc1	.	.	-	-	-	-

Compound activity from PubChem BioAssay.
